Bioassay records deposited in PubChem by National Center for Advancing Translational Sciences (NCATS).
Cycloheximide cs – Cycloheximide Counterscreen for Small Molecule Inhibitors of Shiga Toxin. cell reporter, cycloheximide protein synthesis inhibition counterscreen. max response, %. 12% of 300,000 active; in the data active = max response mostly above about 13%, no sharp cut-off; inactive = mostly below about 14%; note: read at 38.3 µM for the half of the compounds with a filed dose
Pf growth 48h – Primary qHTS for delayed death inhibitors of the malarial parasite plastid, 48 hour incubation | P. falciparum luciferase growth in erythrocytes, 48 h | 5.9% of 310,000 active | Potency, µM (highest dose often 28.7 µM), hits mostly inhibitors
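Luciferase-expressing P. falciparum in infected erythrocytes (2% hematocrit, 0.1% parasitemia final) in RPMI 1640/0.5% Albumax were exposed to compound for 48 hours at 37 C, 5% CO2; growth read as luminescence.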
Shiga toxin inh – A qHTS for Small Molecule Inhibitors of Shiga Toxin. Vero cells, Shiga toxin protein synthesis inhibition reporter. inhibition, % at 38.7 µM. 9.2% of 290,000 active; in the data active = inhibition mostly above about 28%, no sharp cut-off; inactive = mostly below about 43%
Pf growth 96h – Primary qHTS for delayed death inhibitors of the malarial parasite plastid, 96 hour incubation. P. falciparum luciferase reporter growth, 96 h. Potency, µM (titrated, usually from 28.7 µM), actives largely listed as inhibitors. 6.9% of 320,000 active. AID 504834, 2011
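Two-generation exposure (96 h) targets delayed-death phenotype. Reporter parasites carrying integrated firefly luciferase, in red cells at 2% hematocrit and 0.05% parasitemia final, kept at 37 C, 5% CO2; luminescence loss indicates inhibition.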
Of the large screens only hits and unclear results are named; the others gave an inactive call. This is a sample that favours compounds with a hit; in the whole collection about 21% have one here. Unless noted, calls come from the whole dose curve; as a rule, active = well fitted inhibition curve with a large enough effect; inconclusive = small, poorly fitted or top-dose-only effect, or another doubt; inactive = no such curve, though single readings can be large or run the other way.

CC(C)Oc1ccc(C(=O)NCC(=O)N2CCN(S(=O)(=O)/C=C/c3ccccc3)CC2)cc1	Pf growth 48h 15µM, Pf growth 96h inconclusive (no result: Cycloheximide cs, Shiga toxin inh)
CC1=C(/C=C/C(C)=N\NC(=O)c2ccncc2)C(C)(C)CCC1	Cycloheximide cs 13, Pf growth 48h 13µM
O=C(Cn1nnc(-c2ccccc2F)n1)NCc1ccco1	none
C#CCOCCOCCOCCNc1nc(N2CCOCC2)nc(N2CCN(C(=O)[C@H](Cc3cc4ccccc4[nH]3)n3cc([C@@H](N)Cc4ccc(O)cc4)nn3)CC2)n1	Pf growth 48h inconclusive, Pf growth 96h 1.85µM
CCOC(=O)CNC(=O)CCc1nnc2ccc(N3CCC(C)CC3)nn12	none
CCc1cc2c(=O)n(CC(C)C)cnc2s1	Cycloheximide cs 48.3, Shiga toxin inh 62.8
CCOc1ccc(N=C2C(=O)N(CN3CCOCC3)c3ccccc32)cc1	Pf growth 96h 13µM
O=C1CCc2cc(S(=O)(=O)N3CCC(C(=O)NCCC4=CCCCC4)CC3)ccc2N1	Pf growth 96h 0.828µM (no result: Pf growth 48h)
Cc1ccc(C2=C(c3ccc([N+](=O)[O-])cc3)C(=O)OC2)cc1C	Pf growth 48h inconclusive, Pf growth 96h inconclusive
O=C1C=C(Nc2ccccc2)C(=O)c2ccccc21	Cycloheximide cs 48.2, Pf growth 48h inconclusive, Shiga toxin inh 80.8, Pf growth 96h 2.33µM
S=C(NCc1ccco1)Nc1ccc(N2CCOCC2)cc1	Cycloheximide cs 20.2
Cc1ccc(S(=O)(=O)Nc2ccc(-n3cnnn3)cc2)cc1	Pf growth 96h 11.7µM
CCCCOc1cccc(NC(=O)CSc2nccn2C)c1	Cycloheximide cs 8.8
CCOc1ccc2c(c1)sc(N)[n+]2Cc1cc(C)cc2cccnc12	Pf growth 48h 9.3µM, Pf growth 96h 1.9µM
COc1cc(/C=C/C(=O)c2ccc3c(c2)OCCO3)cc(OC)c1OC	Pf growth 48h inconclusive
COc1cc(CC(NC(C)=O)C(=O)NC2CCN(S(=O)(=O)c3ccc(NC(C)=O)cc3)CC2)cc(OC)c1 (stereo not given)	none
CC(C)Cc1c(O)nc(SCCN2CCOCC2)[nH]c1=O	Pf growth 96h inconclusive
COC(=O)c1ccc(OC(=O)c2ccc(OCc3c(C)noc3C)c(OC)c2)cc1	Pf growth 96h 10µM
COc1ccc(CCNS(=O)(=O)CCNC(=O)c2ccc3c(c2)OCO3)cc1OC	Pf growth 96h inconclusive (no result: Cycloheximide cs, Shiga toxin inh)
CCOc1ccc2c(c1)OC(c1ccc(C)cc1)(C(F)(F)F)NC2=O (stereo not given)	Cycloheximide cs 27.2, Pf growth 48h 1.04µM, Shiga toxin inh 52.9, Pf growth 96h 3.29µM
COc1ccc(N2CCN(C(=O)COC(=O)COc3cccc(C(F)(F)F)c3)CC2)cc1	none (no result: Cycloheximide cs, Shiga toxin inh)
CCOC(=O)C1CCN(Cc2ccc(O)c3ncccc23)CC1	Cycloheximide cs 22, Pf growth 48h 10µM, Shiga toxin inh 110
O=C1C=C(Nc2ccccc2)c2ccccc2C1=O	Pf growth 48h inconclusive
CCOC(=O)C1CCN(S(=O)(=O)c2cc(Br)cc3c2N(C(=O)C2CC2)CC3)CC1	Pf growth 48h 8.3µM
CC(C)n1cc(/C=C2/NC(=O)N(c3cccc(Cl)c3)C2=O)c2ccccc21	Pf growth 48h 8.3µM, Pf growth 96h 9.3µM
Cn1cc(CCC(=O)N2CCCC(CCC(=O)NCc3ccc(F)c(F)c3)C2)cn1 (stereo not given)	Cycloheximide cs 17.1, Pf growth 48h inconclusive, Shiga toxin inh 43.2
COC(=O)C1C(=O)C2=C(CC1C)NC(=O)CC2c1ccccc1 (stereo not given)	Pf growth 48h inconclusive
CCn1c(=O)c2sccc2n(Cc2ccccc2)c1=O	Pf growth 48h inconclusive
CCCCn1nc(C(=O)N(CC(C)C)c2c(N)n(CCCC)c(=O)[nH]c2=O)c2ccccc2c1=O	none (no result: Cycloheximide cs, Shiga toxin inh)
O=C(/C=C/c1ccc(/C=C/C(=O)Nc2ccc(C3=NCCN3)cc2)cc1)Nc1ccc(C2=NCCN2)cc1	none (no result: Pf growth 48h, Pf growth 96h)
O=C(Cn1nc(C(=O)O)c2ccccc2c1=O)Nc1cc(C(F)(F)F)ccc1-n1cncn1	none (no result: Cycloheximide cs, Shiga toxin inh)
O=C(/C=C/NNC(=O)c1ccc(Cl)cc1)c1ccccc1	Cycloheximide cs 31.1, Shiga toxin inh 46.8
CC(C)CCNC(=O)C12CN(Cc3ccccc3)CC1C(c1cccc([N+](=O)[O-])c1)=NO2 (stereo not given)	Pf growth 48h inconclusive, Pf growth 96h inconclusive
CCOC(=O)C1=C(c2ccccc2)NC(=O)NC1c1ccsc1 (stereo not given)	none
O=[N+]([O-])c1ccc(/C=C2\CCC(C3=CCCC3)=C2N2CCOCC2)cc1	Cycloheximide cs 24
COc1ccc(OC)c(CN2CCC(CO)(CCOc3ccccc3)CC2)c1	Pf growth 48h 13.1µM
Cc1ccc(S(=O)(=O)N2CC(C)C(=O)CC2C)cc1 (stereo not given)	Pf growth 96h inconclusive
COc1ccc(OCc2cc(C(=O)N3CCCCCC3)no2)c(Cl)c1	Cycloheximide cs 46.8, Shiga toxin inh 67.7
CCOc1ccccc1-c1nc(-c2ccncc2)no1	Pf growth 48h inconclusive, Pf growth 96h inconclusive
Cc1cc(C)n(CC(=O)NNC(=O)C2CC(=O)N(Cc3ccccc3Cl)C2)n1 (stereo not given)	none
CCOc1cc(/C=C/c2ccc3cccc([N+](=O)[O-])c3n2)ccc1OCC(=O)N(C)C	Pf growth 48h inconclusive, Pf growth 96h inconclusive
Nc1[nH]n(-c2ccccc2)c(=O)c1N=Nc1ccc2ncsc2c1	Cycloheximide cs 41, Shiga toxin inh 38
Cc1ccccc1NC(=O)COC(=O)c1ccc2c(c1)OCCO2	none (no result: Cycloheximide cs, Shiga toxin inh)
COc1ccc(N2CC(C(=O)Nc3ccncc3)CC2=O)cc1 (stereo not given)	none
Oc1ccc(C[C@H]2CNCCN2CCc2cccc3ccccc23)cc1	Pf growth 48h 5.22µM, Pf growth 96h 4.65µM (no result: Cycloheximide cs, Shiga toxin inh)
O/C(=C\c1ccc2ccccc2n1)c1ccncc1	none (no result: Cycloheximide cs, Shiga toxin inh)
COc1ccc2[nH]c(S(=O)Cc3ncc(C)c(OC)c3C)nc2n1 (stereo not given)	Pf growth 48h 9.53µM, Pf growth 96h 8.49µM (no result: Cycloheximide cs, Shiga toxin inh)
CCc1cc(=O)[nH]c(SCCC(F)=C(F)F)n1	none
CC(O)/C=C/C1OC(=O)CC1Nc1ccc(C=O)cc1 (stereo not given)	Pf growth 96h 7.4µM
O=C(CN(C(=O)CNC(=O)c1ccco1)c1cccc(F)c1)NC1CCCCC1	Pf growth 96h inconclusive
Cc1cccc(NC(=S)NNC(=O)c2ccc3c(c2)OCO3)c1	Cycloheximide cs 116, Shiga toxin inh 49
O=C1CC(c2ccc3c(c2)OCO3)Sc2nc3ccccc3n21 (stereo not given)	Cycloheximide cs 51, Shiga toxin inh 106
O=C1COc2ccc(C(=O)COC(=O)CNC(=O)C3CCCCC3)cc2N1	none
N#Cc1ccc(-c2csc(NC(=O)c3cc(-c4cccs4)nc4ccccc34)n2)cc1	Pf growth 48h inconclusive, Pf growth 96h inconclusive
COC(=O)c1ccc(COC(=O)c2nn(C)c(=O)c3ccccc23)cc1	Cycloheximide cs 22.7
N/C(=N\OC(=O)COc1ccccc1Cl)c1ccc(Cl)cc1	Cycloheximide cs 15, Shiga toxin inh active, Pf growth 96h inconclusive
COc1ccc(N(C(=O)c2csnn2)C(C(=O)NC2CCCC2)c2ccccc2)cc1 (stereo not given)	none
Cc1c(NC(=O)c2ccc(Cl)nc2)cccc1-c1nc2cccnc2s1	Pf growth 48h inconclusive, Pf growth 96h inconclusive
Cc1ccccc1C1=Nn2c(nnc2-c2ccco2)SC1	none
c1ccc2[nH]c(SCc3cn4cccnc4n3)nc2c1	none
O=C(O)CSc1cc(C(=O)c2ccccc2O)cn2c(=O)c3c4c(sc3nc12)CCCC4	none
